In PubChem BioAssay AID1224858 (National Center for Advancing Translational Sciences (NCATS), 2016):
Results filed as inconclusive are left out. A number with no mark means an inactive call. Active and inactive are the calls of the source. The call rests on the fitted dose curve; in most records, active means well fitted inhibition curve with a large enough effect; inconclusive means small, poorly fitted or top-dose-only effect; inactive means no such curve, though single readings can be large or run the other way.

Test: Confirmation assay for measurement of the activity of small molecule inhibitors on Zika virus induced Caspase-3 activity in human astrocytes
Conditions: ZIKV-induced caspase-3/7 luminescence, 6 h; series mostly up to 46.1 µM; activity, negative = inhibition: at the top concentration
Outline: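 Percent inhibition was derived from Caspase-Glo 3/7 luminescence, scaled between uninfected cells and ZIKV-infected cells. Astrocytes got compound 1 h before 2 FFU/cell ZIKV, then 6 h infection at 37 C.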

Row | Structure (SMILES) | activity, negative = inhibition | Potency
1 | CCCCCCCC/C=C/C(=O)O | -26.5% | –
2 | COc1ccc(/C=C/C(=O)Nc2ccccc2C(=O)O)cc1OC | – | 13.8 µM (active)
3 | COc1cc2nc(N3CCN(C(=O)C4CCCO4)CC3)nc(N)c2cc1OC (stereo unspecified) | – | 10.9 µM (active)
4 | C[C@@H](O[C@H]1OCCN(Cc2n[nH]c(=O)[nH]2)[C@@H]1c1ccc(F)cc1)c1cc(C(F)(F)F)cc(C(F)(F)F)c1 | 123% | –
5 | NC1CCC(Nc2nc(Nc3ccc(C(=O)N4CCCCC4)cc3)c3ncn(-c4cccc(F)c4)c3n2)CC1 (stereo unspecified) | 55.7% | –
6 | CCCCCNC(=O)N1CCC(CN(Cc2ccc(Cl)cc2)Cc2ccc([N+](=O)[O-])s2)C1 (stereo unspecified) | 17.4% | –
7 | O=C(Nc1cc2cc[nH]c2cn1)c1ccccc1 | – | 4.35 µM (active)
8 | CC(C)(C)OC(=O)CN(Cc1ccc(Cl)cc1)Cc1ccc([N+](=O)[O-])s1 | -24.1% [at 88.3 µM] | –
9 | Cc1ccc(O)c(-n2nc3ccccc3n2)c1 | – | 7.74 µM (active)
10 | C[C@H](NC(=O)C(=O)Nc1ccccc1C(C)(C)C)C(=O)N[C@@H](CC(=O)O)C(=O)COc1c(F)c(F)cc(F)c1F | – | 0.245 µM (active)
11 | O=C(/C=C/c1ccccc1)NCCO | -18.6% | –
12 | C[C@@H]1CCN(C(=O)CC#N)C[C@H]1N(C)c1ncnc2[nH]ccc12 | -16.5% | –
13 | NC(N)=NN=C(/C=C/c1ccc([N+](=O)[O-])o1)/C=C/c1ccc([N+](=O)[O-])o1 | -25.3% | –
14 | O=c1c2ccccc2nc2n1CCc1c-2[nH]c2ccccc12 | – | 4.89 µM (active)
15 | Cc1nc(N)sc1-c1ccnc(Nc2ccc(N3CCOCC3)cc2)n1 | -7.98% | –
16 | CCCCCCOc1ccccc1C(N)=O | -10.9% | –
